The source of these data is PubChem BioAssay.

The nature of test [1]: viability loss with induced miR-34 in A549 – imaging, A549 dox-inducible miR-34, nuclei and caspase counts, primary screen (AID 1347080). Also: test concentration not given here. The note with it: A549 miR-34 inducible, Hoechst nuclei count, 48 h.
Test [2] in a line: MELAS cybrid and Rieske KO viability enhancers – cell-based, MELAS cybrids, Rieske KO mouse fibroblasts, CellTiter-Glo, primary screen (AID 1508586;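 active = mean z-score across replicates of 1.96 or higher in either the MELAS or the Rieske mutant cell line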;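 also: test concentration not given here; z relative to plate mean and SD of compound and empty wells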). The settings on record: low glucose.
A short description of test [3]: galactose survival enhancers in mitochondrial complex I cybrids – cell-based, galactose medium, ATP luminescence, primary screen (AID 1645843;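 active = z-score of at least 1.8 in each of two replicates, scored against plate mean and spread of sample wells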;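 also: positive z means more ATP and so rescue of galactose-driven cybrid death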). The settings on record: complex I mutant cybrid cells, 72 h, stronger effect = higher value.
Where [4] appears, read: stronger effect = lower value, cell number ratio, induced over uninduced.
Setting [5] is: measured here: relative caspase fold change +Dox/-Dox.
Where [6] appears, read: measured here: total cells with miR-34 induction, stronger effect = lower value.
Setting [7] is: measured here: total cells without miR-34 induction.
Where [8] appears, read: MELAS cybrid survival, CellTiter-Glo 48 h, stronger effect = higher value.
Where [9] appears, read: Rieske KO mouse fibroblast survival, CellTiter-Glo 72 h.

Values joined by “and” are separate entries in the source; they are usually repeats but may differ in a detail not shown here. Equal entries are not always repeated. Active and inactive are the calls of the source.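 The calls were made as follows, unless noted: active = compounds whose cell count with miR-34 switched on is under 0.7 times the count with it off; inactive = the rest.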

As to `CCN(CC)S(=O)(=O)c1cc(C(=O)Nc2ccccc2C(=O)O)ccc1Br`, the fold change in test [1] (setting [4]) is 0.904 (inactive); in test [1] (setting [5]), 0.416. The values for the cell count in test [1] (setting [6]) and in test [1] (setting [7]) were 8290 and 9170, respectively. Moreover, the results for the z-score in test [2] (setting [8]), in test [2] (setting [9]) and in test [3] were -0.577 (inactive), 0.639 and 0.82 (inactive), respectively.
Take `Cc1cc(CN(C)C(=O)c2cc(-c3cnn(C(C)C)c3)nc3cc(F)ccc23)on1`: the fold change in test [1] (setting [4]) is 0.883 (inactive); in test [1] (setting [5]), 1.43. The cell count in test [1] (setting [6]) was determined as 8520; in test [1] (setting [7]) it was 9660. Further, the z-score in test [2] (setting [8]) is -1.12 (inactive); in test [2] (setting [9]), 0.385; in test [3] it was -0.48 (inactive).
Consider `O=C(O)CNC(=O)Cc1c[nH]c2ccccc12`, for which the fold change in test [1] (setting [4]) is 0.855 (inactive); in test [1] (setting [5]), 0.234. The cell count in test [1] (setting [6]) is 8420; in test [1] (setting [7]), 9850. Moreover, the z-score in test [2] (setting [8]) is -0.685 (inactive); in test [2] (setting [9]), -0.0302; in test [3], -0.545 (inactive).
Turning to `CCN(Cc1nccn1C)C(=O)c1cc(-c2cnc(C)nc2)nc2cc(F)ccc12`, the figures for the fold change in test [1] (setting [4]) and in test [1] (setting [5]) were 0.881 (inactive) and 1.32, respectively. The cell count in test [1] (setting [6]) is 8950; in test [1] (setting [7]) it was 10200. In addition, the z-score in test [2] (setting [8]) was -0.0942 (inactive); in test [2] (setting [9]), -0.488; in test [3], -0.2 (inactive).
Regarding `COc1cccc2ncn(Cc3nc4ccccc4o3)c(=O)c12`, the fold change in test [1] (setting [4]) is 0.951 (inactive); in test [1] (setting [5]) it was 1.68. Also, the results for the cell count in test [1] (setting [6]) and in test [1] (setting [7]) were 8290 and 8720, respectively. The z-score in test [2] (setting [8]) was -0.0437 (inactive); in test [2] (setting [9]), -0.268; in test [3] it was -0.545 (inactive).
Take `Cc1cc(=O)oc2cc(OC3OC(CO)C(O)C(O)C3O)ccc12` (stereo not drawn): the fold change in test [1] (setting [4]) was 0.875 (inactive); in test [1] (setting [5]) it was 0.68. Moreover, the cell count in test [1] (setting [6]) stood at 8660; in test [1] (setting [7]), 9900. Further, the values for the z-score in test [2] (setting [8]), in test [2] (setting [9]) and in test [3] were 0.734 (inactive), -0.54 and 0.72 (inactive), respectively.
With `O=c1cc(-c2ccccc2)oc2ccccc12`, the fold change in test [1] (setting [4]) was 0.858 (inactive); in test [1] (setting [5]) it was 0.735. Moreover, the cell count was determined as 7170 in test [1] (setting [6]) and 8370 in test [1] (setting [7]). Also, the z-score in test [2] (setting [8]) is 2.28 (active); in test [2] (setting [9]), 0.116; in test [3], 1.36 (inactive).
As to `NC(N)=NCC(=O)O`, the figures for the fold change in test [1] (setting [4]) and in test [1] (setting [5]) were 0.926 (inactive) and 0.467, respectively. The cell count came out at 8690 in test [1] (setting [6]) and 9380 in test [1] (setting [7]). In addition, the z-score is 0.863 (inactive) in test [2] (setting [8]), 0.0822 in test [2] (setting [9]) and 0.15 (inactive) in test [3].
Take `O=C1CN(c2ncnc3nc[nH]c23)CCN1Cc1cccc(F)c1`: the fold change in test [1] (setting [4]) is 0.802 (inactive); in test [1] (setting [5]), 2.49. In addition, the cell count is 7800 in test [1] (setting [6]) and 9720 in test [1] (setting [7]). Besides, the z-score was -0.258 (inactive) in test [2] (setting [8]), -0.742 in test [2] (setting [9]) and -0.53 (inactive) in test [3].
On to `Cc1csc2ncnc(-c3cccc4ncccc34)c12`, for which the fold change was 0.896 (inactive) in test [1] (setting [4]) and 0.971 in test [1] (setting [5]). The cell count in test [1] (setting [6]) stood at 7440; in test [1] (setting [7]) it was 8300. In addition, the z-score in test [2] (setting [8]) is 0.0854 (inactive); in test [2] (setting [9]), -0.504; in test [3], -0.49 (inactive).
As to `Nc1[nH]c(=O)[nH]c(=O)c1N`, the figures for the fold change in test [1] (setting [4]) and in test [1] (setting [5]) were 0.894 (inactive) and 0.315, respectively. The cell count is 8900 in test [1] (setting [6]) and 9960 in test [1] (setting [7]). Moreover, the figures for the z-score in test [2] (setting [8]), in test [2] (setting [9]) and in test [3] were 0.368 (inactive), 0.648 and 0.84 (inactive), respectively.
Turning to `O=c1[nH]c(=O)c2[nH]cnc2[nH]1`, the fold change in test [1] (setting [4]) is 0.891 (inactive); in test [1] (setting [5]), 0.584. Also, the cell count in test [1] (setting [6]) was determined as 8870; in test [1] (setting [7]), 9950. Besides, the z-score in test [2] (setting [8]) was 0.44 (inactive); in test [2] (setting [9]), -0.148; in test [3] it was -0.02 (inactive).
In the case of `O=C(NCCCc1ccccc1)NC1CCCCC1`, the values for the fold change in test [1] (setting [4]) and in test [1] (setting [5]) were 0.869 (inactive) and 0.557, respectively. The cell count in test [1] (setting [6]) is 8240; in test [1] (setting [7]), 9480. Besides, the z-score was -0.491 (inactive) in test [2] (setting [8]), -0.675 in test [2] (setting [9]) and 0.35 (inactive) in test [3].
Take `CCn1ncc(NC(=O)Cn2ccc(-c3ncnn3C)n2)n1`: the fold change was 0.85 (inactive) in test [1] (setting [4]) and 1.24 in test [1] (setting [5]). In addition, the cell count worked out at 8780 in test [1] (setting [6]) and 10300 in test [1] (setting [7]). Moreover, the z-score was 0.204 (inactive) in test [2] (setting [8]), -0.374 in test [2] (setting [9]) and -0.5 (inactive) in test [3].
For the compound `COc1ccc(CN2CCN(c3ncnc4sccc34)CC2=O)cc1`, the results for the fold change in test [1] (setting [4]) and in test [1] (setting [5]) were 0.842 (inactive) and 1.22, respectively. The cell count came out at 5020 in test [1] (setting [6]) and 5960 in test [1] (setting [7]). The z-score in test [2] (setting [8]) is -0.496 (inactive); in test [2] (setting [9]), -0.343; in test [3], 0.64 (inactive).
For `O=C(O)CCC(=O)Nc1ccc(Br)cn1`, the fold change in test [1] (setting [4]) was 0.858 (inactive); in test [1] (setting [5]), 0.548. The figures for the cell count in test [1] (setting [6]) and in test [1] (setting [7]) were 8810 and 10300, respectively. For the same compound, the results for the z-score in test [2] (setting [8]), in test [2] (setting [9]) and in test [3] were 0.399 (inactive), -0.113 and 0.275 (inactive), respectively.
As to `CN(C)CCc1c[nH]c2ccc(CC3COC(=O)N3)cc12` (stereo not drawn), the fold change in test [1] (setting [4]) was 0.908 (inactive) and 0.936 (inactive); in test [1] (setting [5]) it was 1.13 and 0.401. For the same compound, the cell count is 9680 and 7960 in test [1] (setting [6]); 10700 and 8510 in test [1] (setting [7]). The results for the z-score in test [2] (setting [8]), in test [2] (setting [9]) and in test [3] were -0.0653 (inactive), 0.00529 and 0.625 (inactive), respectively.
Regarding `CC(c1ncncc1F)[C@](O)(Cn1cncn1)c1ccc(F)cc1F` (stereo partly drawn), the fold change in test [1] (setting [4]) is 0.956 (inactive) and 0.928 (inactive); in test [1] (setting [5]), 2.43 and 0.867. The cell count was 9660 and 8390 in test [1] (setting [6]); 10100 and 9030 in test [1] (setting [7]). The z-score in test [2] (setting [8]) was -0.404 (inactive); in test [2] (setting [9]), 0.698; in test [3], 0.71 (inactive).
`O=C(Nc1cc(Br)c(O)c(Br)c1)c1ccccc1`: the fold change is 0.856 (inactive) in test [1] (setting [4]) and 0.708 in test [1] (setting [5]). Also, the cell count came to 7950 in test [1] (setting [6]) and 9290 in test [1] (setting [7]). Besides, the z-score in test [2] (setting [8]) is 0.106 (inactive); in test [2] (setting [9]), -0.271; in test [3], 0.2 (inactive).
Turning to `CCc1nc(NC(=O)N(C)CC2Cc3ccccc3O2)nn1C` (stereo not drawn), the fold change in test [1] (setting [4]) was 0.87 (inactive); in test [1] (setting [5]) it was 1.41. The cell count in test [1] (setting [6]) stood at 9140; in test [1] (setting [7]) it was 10500. Further, the z-score in test [2] (setting [8]) was 0.229 (inactive); in test [2] (setting [9]), -0.335; in test [3] it was -0.515 (inactive).
For the compound `O=C(O)c1cnc(-c2ccccc2)[nH]1`, the fold change in test [1] (setting [4]) was 0.939 (inactive); in test [1] (setting [5]), 0.271. In addition, the results for the cell count in test [1] (setting [6]) and in test [1] (setting [7]) were 8980 and 9570, respectively. In addition, the z-score in test [2] (setting [8]) is -0.137 (inactive); in test [2] (setting [9]), -0.215; in test [3], 0.375 (inactive).
For `O=C(Cn1nc(Cc2ccccc2)c2ccccc2c1=O)NCCc1ccco1`, the results for the fold change in test [1] (setting [4]) and in test [1] (setting [5]) were 0.937 (inactive) and 0.881, respectively. Besides, the cell count in test [1] (setting [6]) came to 8560; in test [1] (setting [7]), 9130. The z-score was 1.48 (inactive) in test [2] (setting [8]), 0.664 in test [2] (setting [9]) and -0.33 (inactive) in test [3].
As to `CC(=O)N1CCCC(Cn2cnc3scc(-c4cc(C)ccc4C)c3c2=O)C1` (stereo not drawn), the fold change in test [1] (setting [4]) is 0.917 (inactive); in test [1] (setting [5]), 1.14. The cell count in test [1] (setting [6]) worked out at 8240; in test [1] (setting [7]), 8990. The z-score in test [2] (setting [8]) is -0.328 (inactive); in test [2] (setting [9]), -0.378; in test [3], 0.155 (inactive).
Turning to `CC1(C)CC(=O)c2c(N)ncnc2C1`, the fold change in test [1] (setting [4]) was 0.894 (inactive); in test [1] (setting [5]), 0.392. The cell count in test [1] (setting [6]) was 9160; in test [1] (setting [7]) it was 10200. For the same compound, the z-score is 0.568 (inactive) in test [2] (setting [8]), -0.422 in test [2] (setting [9]) and 0.725 (inactive) in test [3].
